# In the library only some 0.94% were active in any assay of this set; here they are far more common.
# Mtb hypoxia inh: PubChem AID 1159583 | M. tuberculosis hypoxia-regulated fluorescent reporter, fluorescence | fluorescence inhibition, % (no concentration beside the values) | 0.1% of 300,000 active; in the data active means fluorescence inhibition mostly above about 23%, no sharp cut-off; inactive means mostly below about 17%
# Vc quorum ag: inducers of Vibrio cholerae quorum light production without autoinducers, primary screen, BH1578 luxS cqsA deficient, single point; V. cholerae BH1578 lux reporter, luminescence, 6 h; activation, % at 18.7 µM; 0.16% of 350,000 active; AID 588436, 2011; in the data active means activation mostly above about 9.7%, no sharp cut-off
# MazEF act: activators of E. coli MazEF toxin-antitoxin RNase, primary screen, biochemical, fluorescence, uHTS | Endoribonuclease toxin MazF (Escherichia coli (strain K12)), P0AE70 | FAM/BHQ RNA-DNA oligo cleavage fluorescence, 5 h | activation, % at 20 µM | 0.32% of 350,000 active; in the data active means activation above about 50%
# Target sequence (P0AE70 whole entry, looked up): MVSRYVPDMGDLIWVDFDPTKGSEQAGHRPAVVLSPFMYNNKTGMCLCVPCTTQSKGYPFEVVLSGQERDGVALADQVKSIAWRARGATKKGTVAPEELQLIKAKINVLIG
# SSB-PriA inh: inhibitors of Klebsiella pneumoniae PriA binding to SSB C-terminal tail, primary screen, biochemical, AlphaScreen; PriA–SSB C-terminal tail interaction (Klebsiella pneumoniae); AlphaScreen SSBct-PriA binding, biotinylated peptide; inhibition, % at 33 µM; 0.6% of 430,000 active; in the data active means inhibition mostly above about 37%, no sharp cut-off; inactive means mostly below about 20%;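 further: plate controls were negative control peptide for no effect and reference peptide for full effect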
# * = called active by the depositor; i = inactive; . = no result given; + = active, no number; ! = not confirmed by another sample.
SMILES,Mtb hypoxia inh,Vc quorum ag,MazEF act,SSB-PriA inh
CCOc1ccc(NC(=O)CSc2ccc(NC(C)=O)nn2)cc1,.,.,.,-13
Cc1ccc(C(=O)NCC2COC3(CCCC3)O2)cc1C (stereo not drawn),.,.,.,-6
COc1ccc(-c2nc3cc(C)ccn3c2NCc2ccc3c(c2)OCO3)cc1,-6,2,1,54*
Nn1c(-c2ccccc2)n[nH]c1=S,.,.,.,5
COc1cc(-c2nc3cnccn3c2Nc2ccc3c(c2)OCCO3)ccc1O,9,-1,8,22
Cc1cc(NC(=O)C(=O)NCC2CCN(Cc3ccco3)CC2)c2ccccc2n1,.,.,.,-17
O=c1[nH]cc(-c2ccc(Br)cc2)n1Cc1ccccc1,11,0,0,77*
CCCCOc1ccc(NC(=O)c2cnc(C)cn2)cc1,.,17*,12,-25
O=C(NC1CCCCC1)C(=O)c1c(-c2ccccc2)[nH]c2ccccc12,4,+,-6,-4
CCc1ccnc(C(=O)Nc2nnc(CC)s2)c1,.,.,.,103*
Cc1ccc(SC(C)c2nc(-c3ccccc3)no2)cc1 (stereo not drawn),4,-1,1,-70
CCOC(=O)Nc1nc(-c2ccccc2)c(C(=O)c2ccccc2)s1,1,.,1,6
Cc1ccccc1NC(=O)C1CC(=O)N(c2ccc3c4c(cccc24)CC3)C1 (stereo not drawn),6,25*,2,1
Cc1ccc(OCC(=O)NN2C(=O)c3ccccc3C2=O)cc1,13,0,13,-9
CS(=O)(=O)Nc1cccc(C2=NN(C(=O)c3ccco3)C(c3ccccc3F)C2)c1 (stereo not drawn),.,.,.,58*
COc1cc(C(=O)Nc2ccc(Nc3ccccc3)cc2)cc(OC)c1OC,1,0,8,43*
Oc1[nH]c2ccccc2c1N=Nc1ccc(F)cc1,9,0,+,-6
Cc1noc(C)c1CC(=O)NCC1CCN(S(=O)(=O)C2CC2)CC1,.,.,.,-5
CCOc1ccc(-c2nc(C#N)c(N3CCCCCC3)o2)cc1,11,0,-1,93*
Cn1cc(Cl)c(C(=O)N/N=C/c2ccc3c4c(cccc24)CC3)n1,.,0,68*,.
Cn1c(=O)c2[nH]c(CNc3ccc(C(=O)O)cc3)nc2n(C)c1=O,.,i,-19,72*
CC(=O)OCCn1c2nc(=O)[nH]c(=O)c-2nc2cc(C)c(C)cc21,-56,-1,480*,-26
O=C(NCc1cccnc1-c1ccsc1)c1cccc(OC(F)(F)F)c1,.,.,.,-11
O=[N+]([O-])c1ccc(N2CCNCC2)cc1N1CCCC1,.,.,.,62*
COc1ccc(C(=O)N/N=C\c2coc3ccc(C)cc3c2=O)cc1,.,0,75*,.
SMILES,Mtb hypoxia inh,Vc quorum ag,MazEF act,SSB-PriA inh
Cc1ccc(CNC(=O)Cn2ncn3cccc3c2=O)cc1,5,0,7,-9
CN1c2ccccc2C(C)(C)C12C=Cc1cc(O)ccc1O2 (stereo not drawn),3,i,18,39*
c1ccc(-c2cnn3c(-c4ccccc4)c(-c4ccccc4)nc3n2)cc1,11,0,+,-3
COc1ccc([C@@H]2CCCN2CCNS(=O)(=O)c2cccs2)cc1,.,.,.,-2
COC(=O)c1ccccc1NC(=O)NCc1ccncc1,.,2,114*,-13
CC(=O)c1ccc(-c2cccc(-c3nc4ccccn4c3NC3CCCCC3)c2)cc1,-14,i,-6,41*
Cc1ccc(S(=O)(=O)N2CCN(Cc3nc4sc(C)c(C)c4c(=O)[nH]3)CC2)cc1,12,0,88*,-3
CCCCCCCCn1c(NS(=O)(=O)c2ccc(C)cc2)c(S(=O)(=O)c2ccccc2)c2nc3ccccc3nc21,.,.,.,50
O=C(NCCn1ccnc1-c1ncccn1)C1c2ccccc2Oc2ccccc21,.,.,.,53*
Cc1ccc(-n2ncc3c(C)nn(CC(N)=O)c(=O)c32)c(C)c1,.,.,.,-5
Oc1ccc(CNc2ccccc2F)c2cccnc12,11,0,9,-7
Cc1cc(O)cc(O)c1C=NCc1ccco1,9,i,90*,1
CCC(C)NC(=O)CSc1nnc(-c2cc(-c3ccc(C)cc3)nc3ccccc23)n1N (stereo not drawn),.,40*,-4,1
Cn1nc(-c2ccccc2NC(=O)c2cc(-c3cccs3)on2)ccc1=O,.,.,.,-17
CN(C)c1ccc(C(c2nnnn2C(C)(C)C)N2CCN(C(=O)c3ccco3)CC2)cc1 (stereo not drawn),.,-1,9,-1
O=C(COc1ccc(Br)cc1)NN1C(=O)c2ccccc2C1=O,8,0,442*,3
O=C(Nc1nc(-c2ccccn2)cs1)C(c1ccccc1)c1ccccc1,.,.,.,37
Cc1cc(C(=O)Nc2nc(-c3cc4ccccc4o3)cs2)n(C)n1,.,.,.,-3
CCOc1ccc(NC(=O)c2snnc2C)c([N+](=O)[O-])c1,.,.,.,52*
O=C(NCCC(=O)N1CCCCCCC1)c1ccc(Br)cc1,-5,-1,-2,5
CS(=O)(=O)N1N=C(c2cccs2)CC1c1ccc2nccnc2c1 (stereo not drawn),.,.,.,62*
O=C(NCc1ccc(F)cc1)C(=O)Nc1ccc(Cl)c(N2CCCS2(=O)=O)c1,.,.,.,-4
Cc1ccsc1/C=N\NC(=O)CNC(=O)c1ccc(S(=O)(=O)N2CCOCC2)cc1,.,.,.,-1
COc1ccc(NC(=O)CN(C)C(=O)CNC(=O)c2sc3ccccc3c2Cl)cc1,8,0,-1,-6
Oc1ccc(Cl)c2cccnc12,3,i,9,-4
SMILES,Mtb hypoxia inh,Vc quorum ag,MazEF act,SSB-PriA inh
O=[N+]([O-])c1ccc(C=CC=Cc2ccccc2)cc1,.,i,68*,.
Cn1cc(C(=O)C(=O)NC2CCCCC2)c2ccccc21,5,80*,-2,1
COc1ccc(-c2nc(C#N)c(N3CCC(C)CC3)o2)cc1,3,1,-3,20
CCOc1ccc(NC(=O)Cc2ccccc2)c([N+](=O)[O-])c1,12,i,2,43*
COc1ccc(C2NCCc3c2[nH]c2ccccc32)cc1CN1CCc2cc(OC)c(OC)cc2C1C (stereo not drawn),24,0,-31,44*
O=C(c1ccc(-n2cccc2)cc1)N1CCN(Cc2ccccc2)CC1,14,.,3,5
COc1ccc2nc(-c3ccc(C)c(NS(=O)(=O)c4ccc(F)c(Cl)c4)c3)cn2n1,.,.,.,11
Cc1cc(NC(=O)CSC2=Nc3ccccc3C3=NC(Cc4ccccc4)C(=O)N23)n[nH]1 (stereo not drawn),7,26*,-4,-6
CCCN1CCCc2cc(CCNC(=O)CC(C)C)ccc21,.,.,.,55
O=[N+]([O-])c1nn(-c2ccccc2)n(O)c1=NC1CCCCC1,.,.,.,52
CCCC12CN3CC(CCC)(CN(C1)C3c1ccccn1)C2=O (stereo not drawn),-2,0,-4,58*
Oc1c(Cl)cc(Cl)c2cccnc12,-13,0,1,83*!
O=C(c1ccn[nH]1)N1CCC(n2c(=O)[nH]c3ccccc3c2=O)CC1,.,.,.,-8
Cn1nc(CCC(=O)Nc2c[nH]c(=O)[nH]c2=O)ccc1=O,.,.,.,-2
O=C(CSCc1ccccc1)Nc1cc(Cl)ccc1Cl,.,.,.,-63
CCOC(=O)Cc1csc(NC(=NS(=O)(=O)c2cc(Br)ccc2OCC)c2ccccc2)n1,.,.,.,1
COc1ccc(F)cc1S(=O)(=O)N1CCC(Cn2nc(C)cc2C)CC1,.,.,.,-17
CCS(=O)(=O)Nc1cccc(C2=NN(C(=O)c3cccs3)[C@H](c3ccc(F)cc3)C2)c1,.,.,.,-9

# Compound activity: PubChem, several laboratories
